Experimental findings from the supplement of paper PMC10849652 are described below.

The full data set covers some 7,900 targets. This sample favours those with a hit. About 0.6% of all pairs of compound and target were hits.

Sequence of UniProt P55196 (P55196 whole entry, looked up): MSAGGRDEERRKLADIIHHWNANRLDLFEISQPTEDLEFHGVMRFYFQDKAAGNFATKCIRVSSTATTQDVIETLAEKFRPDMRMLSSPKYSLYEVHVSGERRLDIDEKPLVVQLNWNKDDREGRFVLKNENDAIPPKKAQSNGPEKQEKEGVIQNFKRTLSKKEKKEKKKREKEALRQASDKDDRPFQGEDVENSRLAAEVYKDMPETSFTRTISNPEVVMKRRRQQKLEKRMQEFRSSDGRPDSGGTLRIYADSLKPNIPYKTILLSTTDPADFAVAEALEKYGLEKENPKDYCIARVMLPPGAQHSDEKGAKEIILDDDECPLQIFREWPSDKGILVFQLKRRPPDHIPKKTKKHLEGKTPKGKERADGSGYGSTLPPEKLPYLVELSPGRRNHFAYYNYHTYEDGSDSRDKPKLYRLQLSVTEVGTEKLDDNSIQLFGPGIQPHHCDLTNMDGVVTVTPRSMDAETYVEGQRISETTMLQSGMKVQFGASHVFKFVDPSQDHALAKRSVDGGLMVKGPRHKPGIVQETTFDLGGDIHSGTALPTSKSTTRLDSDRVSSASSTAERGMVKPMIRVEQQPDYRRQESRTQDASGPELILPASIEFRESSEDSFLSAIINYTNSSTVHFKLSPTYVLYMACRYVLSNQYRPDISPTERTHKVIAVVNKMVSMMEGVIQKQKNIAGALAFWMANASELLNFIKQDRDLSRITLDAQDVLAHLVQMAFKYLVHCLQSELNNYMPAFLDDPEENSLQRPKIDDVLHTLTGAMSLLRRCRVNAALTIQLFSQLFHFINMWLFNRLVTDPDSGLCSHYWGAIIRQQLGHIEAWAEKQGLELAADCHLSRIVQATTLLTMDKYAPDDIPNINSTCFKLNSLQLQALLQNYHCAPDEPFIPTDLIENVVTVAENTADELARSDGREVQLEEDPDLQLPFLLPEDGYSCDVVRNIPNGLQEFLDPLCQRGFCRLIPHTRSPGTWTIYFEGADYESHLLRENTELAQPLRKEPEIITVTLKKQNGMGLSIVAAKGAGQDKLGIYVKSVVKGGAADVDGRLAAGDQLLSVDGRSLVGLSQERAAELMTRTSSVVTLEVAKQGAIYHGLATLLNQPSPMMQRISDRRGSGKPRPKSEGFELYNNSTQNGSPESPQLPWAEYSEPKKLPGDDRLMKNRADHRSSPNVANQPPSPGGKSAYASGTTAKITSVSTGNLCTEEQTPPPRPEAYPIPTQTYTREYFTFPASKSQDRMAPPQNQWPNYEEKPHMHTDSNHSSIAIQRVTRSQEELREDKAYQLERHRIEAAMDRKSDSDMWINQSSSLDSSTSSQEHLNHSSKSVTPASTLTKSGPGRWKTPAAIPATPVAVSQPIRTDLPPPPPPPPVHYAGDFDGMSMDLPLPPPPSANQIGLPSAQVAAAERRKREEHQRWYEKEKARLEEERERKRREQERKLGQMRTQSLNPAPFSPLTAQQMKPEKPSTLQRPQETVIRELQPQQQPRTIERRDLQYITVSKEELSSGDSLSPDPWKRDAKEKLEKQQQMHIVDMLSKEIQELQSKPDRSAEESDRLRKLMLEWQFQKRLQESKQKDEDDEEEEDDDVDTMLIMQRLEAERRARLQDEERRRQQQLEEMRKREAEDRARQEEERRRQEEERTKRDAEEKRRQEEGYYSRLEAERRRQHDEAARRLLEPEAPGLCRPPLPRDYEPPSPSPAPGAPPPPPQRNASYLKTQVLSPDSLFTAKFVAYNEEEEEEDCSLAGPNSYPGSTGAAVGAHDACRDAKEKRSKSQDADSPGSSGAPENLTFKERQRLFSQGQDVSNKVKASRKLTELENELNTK
Sequence of UniProt P52895 (P52895 whole entry, looked up): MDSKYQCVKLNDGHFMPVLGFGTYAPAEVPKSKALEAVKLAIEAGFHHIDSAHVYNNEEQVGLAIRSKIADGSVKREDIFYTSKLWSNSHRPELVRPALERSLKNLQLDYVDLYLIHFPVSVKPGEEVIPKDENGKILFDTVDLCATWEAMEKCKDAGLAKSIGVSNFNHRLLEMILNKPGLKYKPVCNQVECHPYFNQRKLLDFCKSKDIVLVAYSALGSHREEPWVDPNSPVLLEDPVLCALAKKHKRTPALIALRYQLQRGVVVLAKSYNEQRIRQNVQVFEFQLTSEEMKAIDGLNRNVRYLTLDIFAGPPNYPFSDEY
Sequence of UniProt Q8IUR7 (Q8IUR7 whole entry, looked up): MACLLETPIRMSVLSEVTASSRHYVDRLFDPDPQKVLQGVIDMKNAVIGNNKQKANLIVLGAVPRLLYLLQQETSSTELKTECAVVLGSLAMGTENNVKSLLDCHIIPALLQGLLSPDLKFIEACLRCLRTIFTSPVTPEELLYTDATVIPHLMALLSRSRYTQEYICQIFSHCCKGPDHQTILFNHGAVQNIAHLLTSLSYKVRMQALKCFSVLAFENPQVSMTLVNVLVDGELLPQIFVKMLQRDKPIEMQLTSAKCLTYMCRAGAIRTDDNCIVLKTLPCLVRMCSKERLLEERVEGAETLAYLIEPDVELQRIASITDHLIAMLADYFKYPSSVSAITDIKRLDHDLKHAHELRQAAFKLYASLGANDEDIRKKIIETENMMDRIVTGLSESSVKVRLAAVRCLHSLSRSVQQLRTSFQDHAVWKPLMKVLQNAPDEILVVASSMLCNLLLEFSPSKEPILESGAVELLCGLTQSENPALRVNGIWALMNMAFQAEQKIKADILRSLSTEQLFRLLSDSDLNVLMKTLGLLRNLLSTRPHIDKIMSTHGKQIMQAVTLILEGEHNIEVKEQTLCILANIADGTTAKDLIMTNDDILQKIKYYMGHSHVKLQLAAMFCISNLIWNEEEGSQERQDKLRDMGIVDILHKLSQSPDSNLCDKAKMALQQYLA
Sequence of UniProt Q13733 (Q13733 whole entry, looked up): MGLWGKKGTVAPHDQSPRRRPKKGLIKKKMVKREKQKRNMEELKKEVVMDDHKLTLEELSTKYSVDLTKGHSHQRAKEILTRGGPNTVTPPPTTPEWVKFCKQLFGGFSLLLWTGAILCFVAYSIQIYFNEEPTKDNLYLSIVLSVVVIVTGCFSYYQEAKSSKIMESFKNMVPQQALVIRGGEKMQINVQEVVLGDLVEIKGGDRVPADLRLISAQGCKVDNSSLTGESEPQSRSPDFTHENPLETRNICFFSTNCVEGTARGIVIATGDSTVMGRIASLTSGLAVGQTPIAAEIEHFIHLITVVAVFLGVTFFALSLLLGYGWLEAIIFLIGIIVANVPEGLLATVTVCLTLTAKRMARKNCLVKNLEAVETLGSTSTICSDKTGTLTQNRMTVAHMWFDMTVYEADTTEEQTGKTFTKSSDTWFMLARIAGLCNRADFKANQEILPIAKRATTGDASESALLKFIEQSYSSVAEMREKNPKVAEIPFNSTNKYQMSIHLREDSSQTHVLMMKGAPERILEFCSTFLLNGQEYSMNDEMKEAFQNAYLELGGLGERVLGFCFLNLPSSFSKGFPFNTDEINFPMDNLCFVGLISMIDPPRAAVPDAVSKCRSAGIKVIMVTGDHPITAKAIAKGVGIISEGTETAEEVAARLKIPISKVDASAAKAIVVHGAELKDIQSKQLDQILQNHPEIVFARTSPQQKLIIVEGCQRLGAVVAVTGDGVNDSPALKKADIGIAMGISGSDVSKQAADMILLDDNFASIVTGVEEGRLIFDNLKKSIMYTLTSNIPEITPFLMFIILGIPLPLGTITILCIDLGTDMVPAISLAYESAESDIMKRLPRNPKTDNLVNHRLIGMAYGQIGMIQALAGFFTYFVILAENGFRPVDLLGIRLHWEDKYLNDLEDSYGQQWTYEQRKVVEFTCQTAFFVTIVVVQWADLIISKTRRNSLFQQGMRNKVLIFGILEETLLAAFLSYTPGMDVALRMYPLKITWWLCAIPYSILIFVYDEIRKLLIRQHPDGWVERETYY
Sequence of UniProt Q07960 (Q07960 whole entry, looked up): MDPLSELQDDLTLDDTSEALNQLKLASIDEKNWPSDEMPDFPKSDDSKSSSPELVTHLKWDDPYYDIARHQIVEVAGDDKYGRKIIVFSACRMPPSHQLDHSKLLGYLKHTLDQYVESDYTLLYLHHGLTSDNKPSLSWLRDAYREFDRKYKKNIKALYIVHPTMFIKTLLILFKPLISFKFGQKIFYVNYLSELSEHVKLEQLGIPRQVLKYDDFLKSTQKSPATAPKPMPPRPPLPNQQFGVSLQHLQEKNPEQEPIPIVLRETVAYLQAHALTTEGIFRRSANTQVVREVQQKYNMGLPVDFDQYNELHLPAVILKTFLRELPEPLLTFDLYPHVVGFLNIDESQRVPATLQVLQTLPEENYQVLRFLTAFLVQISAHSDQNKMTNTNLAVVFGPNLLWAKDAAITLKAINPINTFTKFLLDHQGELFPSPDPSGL
Sequence of UniProt Q9BR61 (Q9BR61 whole entry, looked up): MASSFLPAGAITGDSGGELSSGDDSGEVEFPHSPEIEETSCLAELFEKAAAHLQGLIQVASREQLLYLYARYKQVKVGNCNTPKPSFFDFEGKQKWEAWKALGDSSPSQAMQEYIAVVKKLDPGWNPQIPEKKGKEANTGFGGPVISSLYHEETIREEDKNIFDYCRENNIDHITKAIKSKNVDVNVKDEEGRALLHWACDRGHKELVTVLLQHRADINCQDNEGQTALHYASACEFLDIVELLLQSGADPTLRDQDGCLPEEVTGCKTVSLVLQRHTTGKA
Sequence of UniProt Q9Y6E2 (Q9Y6E2 whole entry, looked up): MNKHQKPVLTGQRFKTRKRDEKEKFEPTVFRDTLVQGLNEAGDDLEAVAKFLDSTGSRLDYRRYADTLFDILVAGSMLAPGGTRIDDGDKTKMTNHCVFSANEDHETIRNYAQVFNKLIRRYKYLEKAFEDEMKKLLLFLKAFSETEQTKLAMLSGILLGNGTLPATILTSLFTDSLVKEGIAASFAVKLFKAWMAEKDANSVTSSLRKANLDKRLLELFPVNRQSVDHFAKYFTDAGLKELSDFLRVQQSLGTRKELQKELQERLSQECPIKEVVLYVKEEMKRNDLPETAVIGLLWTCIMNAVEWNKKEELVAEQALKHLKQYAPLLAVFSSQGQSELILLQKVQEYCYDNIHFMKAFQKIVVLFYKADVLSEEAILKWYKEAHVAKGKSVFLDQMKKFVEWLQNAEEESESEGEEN

Compound in this assay: c1cn2cc(-c3ccc4cn[nH]c4c3)nc(Nc3ccc(N4CCOCC4)cc3)c2n1 [entospletinib]
The experiment in a line: log2 fold change, soluble protein after heating vs DMSO (PISA); higher = thermal stabilisation; K562 cells, 10 uM, 30 min; active = over 0.2 and 3.5 SD of the protein, either way, in both replicates (recomputed). The method, boiled down: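 For each measurement, 10 μM compound was applied for 30 min to K562 cells at 2×10^6 cells/mL. Aliquots were heated for 3 min across 48°C-58°C, pooled, and extracted in PBS with 0.5% NP-40 at 4°C; the supernatant after 21,000xg for 90 min was soluble protein. This was quantified by TMTpro 16plex LC-MS/MS with channel sums equalised, and thermal stability was reported relative to control samples from duplicates, on a log2 fold-change scale.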
Take AKT1 (UniProt P31749): the log2 fold change was -0.04 (inactive).
Take AP2A1 (UniProt O95782): the log2 fold change was 0.017 (inactive).
Then ATP1A4 (UniProt Q13733), with -0.065 (inactive); and ARFIP1 (UniProt P53367), with -0.109 (inactive); and BZW2 (UniProt Q9Y6E2), with 0.002 (inactive).
As to BECN1 (UniProt Q14457), the log2 fold change is 0.011 (inactive).
For ATOX1 (UniProt O00244), the log2 fold change was -0.005 (inactive).
Turning to ARHGAP1 (UniProt Q07960), the log2 fold change is 0.011 (inactive).
With AAMP (UniProt Q13685), the log2 fold change was 0.063 (inactive).
For the target ACBD6 (UniProt Q9BR61), the log2 fold change is 0.035 (inactive).
For APOH (UniProt P02749), the log2 fold change was 0.206 (inactive).
Then BZW1 isoform 3 (UniProt Q7L1Q6), with 0.03 (inactive).
ALDH6A1 (UniProt Q02252): the log2 fold change is -0.028 (inactive).
Regarding ATAD3B (UniProt Q5T9A4), the log2 fold change is 0.058 (inactive).
AFDN isoform 1 (UniProt P55196): the log2 fold change was -0.028 (inactive).
Turning to AKR1C2 (UniProt P52895), the log2 fold change was 0.071 (inactive).
Turning to ARMC8 (UniProt Q8IUR7), the log2 fold change is -0.011 (inactive).
For ATP6AP1 (UniProt Q15904), the log2 fold change was -0.012 (inactive).
For the target ARPP19 (UniProt P56211), the log2 fold change was -0.06 (inactive).
As for ATL2 (UniProt Q8NHH9), the log2 fold change was 0.016 (inactive).
On to ASB6 (UniProt Q9NWX5), for which the log2 fold change is -0.065 (inactive).
Take ARHGAP4 isoform 2 (UniProt P98171): the log2 fold change was 0.003 (inactive).
On to ADRM1 (UniProt Q16186), for which the log2 fold change is -0.079 (inactive).
